This passage reports outcome and AC50 results from PubChem BioAssay (EPA / NIEHS).

SMILES strings stand for the structures. Some structures have more than one record in an assay (separate samples or runs), and their calls can disagree. Activity calls are given as the source filed them. Rule for the calls: active = hit-call score of the fitted dose curve at least 0.9, where 1 is the maximum; inactive = score below 0.9.

One may read the AC50 as the concentration giving half of the maximal activity seen.

This experiment can be described thus: ATG_RORE_CIS: Attagene CIS-FACTORIAL HepG2 Assay for human RAR-related Orphan Receptor Element (RORE) (AID 2282959). The conditions noted are these: HepG2 Attagene cis-factorial RORE reporter, mRNA; actives raise or lower the signal. Here is the method: ATG_CIS is a cell-based, multiplexed-readout assay that uses HepG2, a human liver cell line, with measurements taken at 24 hours after chemical dosing in a 24-well plate.ATG_RORE_CIS is one of 52 assay component(s) measured or calculated from the ATG_CIS assay. It is designed to make measurements of mRNA induction, a form of inducible reporter, as detected with fluorescence intensity signals by Reverse transcription polymerase chain reaction (RT-PCR) and Capillary electrophoresis technology.Data from the assay component ATG_RORE_CIS was analyzed into 1 assay endpoint. This assay endpoint, ATG_RORE_CIS, was analyzed with bidirectional fitting relative to DMSO as the negative control and baseline of activity. Using a type of inducible reporter, measures of mRNA for gain or loss-of-signal activity can be used to understand the reporter gene at the transcription factor-level as they relate to the gene RORA and RORB and RORC. Furthermore, this assay endpoint can be referred to as a primary readout, because this assay has produced multiple assay endpoints where this one serves a reporter gene function. To generalize the intended target to other relatable targets, this assay endpoint is annotated to the nuclear receptor intended target family, where the subfamily is orphan.
Human liver HepG2 cells are transiently transfected with multiple reporter transcription units (MRTUs) in 6-well plates using FuGene 6 reagent (Roche; 3 ml FuGene/1 mg DNA). The MRTU constructs are regulated by a cis-regulating element (promoter). […] A major difference between the CIS and TRANS system is that in CIS activities of endogenous TFs are measured, whereas the TRANS assay evaluates changes in activities of exogenous, chimeric NR-Gal4 proteins. […] At the end of 24 hour incubation, total RNA was isolated using TriZol reagent (Invitrogen). The isolated RNA is then reverse-transcribed using oligo(dT) primer and Mo-MLV reverse transcriptase (Invitrogen) with DNAse I (Ambion) treatment for 30 min. The one-tenth of the produced cDNA was amplified by PCR using Taq DNA polymerase (Invitrogen) and two reporter sequence-specific primers. The PCR products were fluorescently labeled by primer extension with 6-arboxyfluorescein (6-FAM) 5'-labeled reporter sequence-specific primer (2 min at 95 C, 20 s at 68 C and 10 min at 72 C) and these products were digested with 5U of HpaI (New England Biolabs) for 2h at 37 C. The fragments were purified using Qiaquick PCR columns (Qiagen), analyzed on an ABI 3130xL genetic analyzer (Applied Biosystems) with peak positions identified by using a set of X-rhodamine (ROX)-labeled MapMarker1000 molecular weight standards (BioVentures). The raw capillary electrophoresis data was processed using Attagraph software (Attagene).
With `OCC(F)(F)C(F)(F)C(F)(F)F`, the outcome was inactive.

Turning to `CS(C)(=O)=O`, the compound was called inactive.

For the compound `CCCCCCCCCCCCCCCC[N+](C)(C)Cc1ccccc1`, the call was inactive.

Consider `[Co]`, for which the result was inactive.

With `Nc1ccc(Oc2cccc(Oc3ccc(N)cc3)c2)cc1`, the AC50 is 14.9 µM (active).

In the case of `O[Si](c1ccccc1)(c1ccccc1)c1ccccc1`, the call was inactive.

In the case of `OCC(F)(F)C(F)(F)C(F)(F)C(F)(F)C(F)(F)C(F)(F)F`, the compound was called inactive.

As to `O=C(Cl)C(F)(F)C(F)(F)C(F)(F)C(F)(F)C(F)(F)C(F)(F)C(F)(F)C(F)(F)F`, the AC50 was 44.5 µM (active).

For `FC(F)(F)C(F)(F)C(F)(F)C(F)(F)CCI`, the outcome was inactive.

As for `FC(F)(F)C(F)(F)C(F)(F)CI`, the compound was classed as inactive.

As for `c1ccc(-c2ccccc2-c2ccccc2)cc1`, the compound was classed as inactive.

Turning to `O=C(CC(=O)C(F)(F)C(F)(F)F)C(F)(F)F`, the outcome was inactive.

With `COC(OC(C)=O)c1ccccc1` (stereo not given), the result was inactive.

For the compound `CCc1c(Br)c(Br)c(Br)c(Br)c1Br`, the outcome was inactive.

For `O=C(O)C(F)(F)C(F)(F)F`, the compound was called inactive.

On to `NC(=O)C(F)(F)C(F)(F)C(F)(F)C(F)(F)F`, for which the compound was classed as inactive.

`OCCCC(F)(F)C(F)(F)C(F)(F)C(F)(F)C(F)(F)C(F)(F)C(F)(F)F`: the outcome was inactive and the AC50 was 247 µM (active).

With `N=C(N)C(F)(F)C(F)(F)C(F)(F)C(F)(F)C(F)(F)C(F)(F)C(F)(F)F`, the compound was called inactive.

For `CCCCNc1ccccc1`, the call was inactive.

Regarding `FC(F)(F)C(F)(F)C(F)(F)C(F)(F)C(F)(F)C(F)(F)CCS`, the compound was called inactive.

As to `C#C[C@]1(O)CC[C@H]2[C@@H]3CCc4cc(OC)ccc4[C@H]3CC[C@@]21C`, the compound was classed as inactive.

In the case of `CCN(Cc1cccc(S(=O)(=O)O)c1)c1ccc(C(=C2C=CC(=[N+](CC)Cc3cccc(S(=O)(=O)O)c3)C=C2)c2ccc(O)cc2S(=O)(=O)[O-])cc1`, the call was inactive.

As to `CCCCC(CC)COP(=O)(O)OCC(CC)CCCC` (stereo not given), the call was inactive.

Regarding `CCC(=O)OCCc1ccccc1`, the result was inactive.

In the case of `FC(F)(I)C(F)(F)C(F)(F)C(F)(F)I`, the result was inactive.

`C1COCCN1`: the compound was called inactive.

Take `FC(F)(F)C(F)(F)C(F)(F)C(F)(F)C(F)(F)CCI`: the compound was classed as inactive.

As for `CC(Cc1ccc(O)c(O)c1)C(C)Cc1ccc(O)c(O)c1` (stereo not given), the AC50 is 6.13 µM (active).

Regarding `CC(C)c1ccccc1N`, the compound was classed as inactive.

For the compound `CCCCOc1ccc(N)cc1`, the compound was classed as inactive.

`CC(C)=CCCC(C)CCOC(=O)C(C)C` (stereo not given): the call was inactive.

Take `FC(F)(F)C(F)(F)C(F)(F)C(F)(F)C(F)(F)C(F)(F)C(F)(F)Br`: the result was inactive.

For the compound `O=C(O)C(F)(F)C(F)(F)C(F)(F)F`, the compound was classed as inactive.

With `C=CC(=O)OCC(F)(F)C(F)(F)C(F)(F)C(F)(F)C(F)(F)C(F)(F)C(F)(F)F`, the call was inactive.

Take `Cc1cc(C)cc(O)c1`: the outcome was inactive.

Turning to `CCO[Si](CCC(F)(F)C(F)(F)C(F)(F)C(F)(F)C(F)(F)C(F)(F)F)(OCC)OCC`, the outcome was inactive.

Take `OCC(F)(F)C(F)(F)C(F)(F)C(F)(F)C(F)(F)C(F)F`: the result was inactive.

In the case of `O=C(O)C(F)(F)C(F)(F)C(F)(F)C(F)(F)C(F)(F)C(F)(F)C(F)(F)C(F)(F)C(F)(F)C(F)(F)C(F)(F)C(F)(F)C(F)(F)F`, the outcome was inactive.

As for `O=C(O)C(F)(F)C(F)(F)OC(F)(F)F`, the call was inactive.
